# Experimental data reported in the supplement of paper PMC3342239.
# Test system: Saccharomyces cerevisiae
# Test: fraction of cells in G1 phase (DNA content, flow cytometry); higher = more cells with unreplicated DNA (G1 delay)
# Conditions: temperature: 30 C; YPD; JTY2953 pdr5 snq2 (sensitized); drug added to: cultures diluted from stationary phase; 6-7 h
# Method in brief: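 S. cerevisiae in YPD at 30°C was dosed with library drugs, using a final 20 µg/ml for sensitized JTY2953 diluted 1∶200 from overnight and fixed at 6–7 h, or dosing dividing JTY2953 (fixed at 6 h) and BY4741 (fixed at 4.33 h). Ethanol-fixed, SYTOX Green-stained cells were read by flow cytometry (10,000 events). The G1 fraction is taken as the Dean-Jett-Fox G1 peak area divided by the G1 and G2/M areas combined.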
row,Structure (SMILES),fraction of cells in G1 phase
1,C[C@H]1C[C@@H]2[C@H]([C@@H](O)C[C@@]3(C)[C@H]2CC[C@]3(O)C(=O)CO)[C@@]2(C)C=CC(=O)C=C12 [Methylprednisolone] (53.4072 µM),0.481
2,CCCCc1nc(Cl)c(CO)n1Cc1ccc(-c2ccccc2-c2nnn[nH]2)cc1 [Losartan potassium] (43.3825 µM),0.487
3,CC[C@@]1(O)C[C@H](O[C@H]2C[C@H](N(C)C)[C@H](O[C@H]3C[C@H](O)[C@H](O[C@H]4CCC(=O)[C@H](C)O4)[C@H](C)O3)[C@H](C)O2)c2c(cc3c(c2O)C(=O)c2c(O)cccc2C3=O)[C@H]1C(=O)OC [Aclarubicin] (24.6339 µM),0.364
4,C[C@@H](O[C@H]1OCCN(Cc2n[nH]c(=O)[nH]2)[C@H]1c1ccc(F)cc1)c1cc(C(F)(F)F)cc(C(F)(F)F)c1 [Aprepitant] (37.4225 µM),0.493
